Activity calls are given as the source filed them.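 The calls were made as follows, unless noted: active = inhibition above 20% together with a positive visual image hit; inconclusive = visual image hit but inhibition not above 20%; inactive = no visual image hit.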 Where a SMILES comes first, the peptide text is derived from it. The star is where a group is joined. Boc = CC(C)(C)OC(=O)*

One may read the inhibition as the change of the read-out against control, counted positive when it falls.

Experiment [1] can be described thus: inhibitors of TNFa-induced NFkB p65 translocation, primary screen, imaging, HUVEC, MLSMR starter and 10KST1 sets (AID 438).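 Also: compound added about 3h40 before a 20 min TNFalpha stimulation.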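 As to inhibition: signal is the nuclear over cytoplasmic p65 intensity ratio per well.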 As to conditions: HUVEC TNFa-induced p65 nuclear translocation; cell count: measured here: nuclei count (cytotoxicity indicator), at 2.08 µM; inhibition: at 2 µM, stronger effect = higher value, 0% TNFa-plus-vehicle, 100% no-TNFa wells.
The nature of experiment [2]: inhibitors of mutant huntingtin aggregation, primary screen, imaging, exon1htt(103Q)mCFP cells, high-content imaging (AID 483;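 active = visual image review flags a hit and inhibition of aggregation exceeds 20%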;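 also: compound exposure lasted 3 days before fixation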;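 as to nuclei count: percent of the per-plate median nuclei count of sample wells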). As to conditions: exon1htt(103Q)mCFP cell line, aggregate imaging, at 2 µM; inhibition of aggregation: stronger effect = higher value; nuclei count: measured here: cell count, toxicity.
The nature of experiment [3]: inhibitors of E-selectin induction by TNFa, primary screen, imaging, HUVEC, immunofluorescence, MLSMR starter and 10KST1 sets (AID 487;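 active = visually confirmed hit in the image check and inhibition above 20%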;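 as to inhibition: signal is fraction of cell area covered by stained E-selectin grains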;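 as to nuclei count: 100% = median nuclei count of all wells on the same plate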). As to conditions: HUVEC TNFalpha-induced E-selectin immunofluorescence imaging, at 2 µM; inhibition: stronger effect = higher value; nuclei count: measured here: cell number, toxicity.
Experiment [4] has as its target Voltage-gated potassium channel subunit beta-2 (Rattus norvegicus) (UniProt P62483). Kind of experiment: KvBeta enzyme negative modulators, primary screen, biochemical, NADPH fluorescence (AID 622;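 active = fluorescence slope higher than the sample average by over 3 SD, cut at about -0.22 in these data, passing the limit was not always enough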;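 also: slope of raw intensity against log time taken from 70 to 1610 s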). As to conditions: recombinant KvBeta, 4-cyanobenzaldehyde reduction, at 10 µM, stronger effect = higher value.
The target is the same in experiment [5]. Kind of experiment: KvBeta positive modulators, primary screen, biochemical, NADPH fluorescence (AID 623;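 active = NADPH fluorescence slope more negative than the mean of all samples by about 3 SD, 99.7% confidence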;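 also: fluorescence intensity change per second fitted from 20 to 320 s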). The following applies: Recombinant KvBeta, NADPH fluorescence decrease slope, 10 min; at 10 µM; stronger effect = lower value.
For experiment [6], the target named is Alpha-2C adrenergic receptor (Homo sapiens) (UniProt P18825). Kind of experiment: modulators of alpha2C/GIRK thallium flux, primary screen, cell-based, HEK293 alpha2C/GIRK1/2 (AID 624;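 active = fluorescence slope after compound addition differing from the mean of all screened samples at 99.7% confidence, in either direction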;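 also: slope of fluorescence ratio to pre-addition baseline per second over 15 to 24 s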). The following applies: thallium flux BTC fluorescence, at 10 µM, actives lie on both sides.
Alpha-2C adrenergic receptor (Homo sapiens), sequence (P18825 whole entry, looked up): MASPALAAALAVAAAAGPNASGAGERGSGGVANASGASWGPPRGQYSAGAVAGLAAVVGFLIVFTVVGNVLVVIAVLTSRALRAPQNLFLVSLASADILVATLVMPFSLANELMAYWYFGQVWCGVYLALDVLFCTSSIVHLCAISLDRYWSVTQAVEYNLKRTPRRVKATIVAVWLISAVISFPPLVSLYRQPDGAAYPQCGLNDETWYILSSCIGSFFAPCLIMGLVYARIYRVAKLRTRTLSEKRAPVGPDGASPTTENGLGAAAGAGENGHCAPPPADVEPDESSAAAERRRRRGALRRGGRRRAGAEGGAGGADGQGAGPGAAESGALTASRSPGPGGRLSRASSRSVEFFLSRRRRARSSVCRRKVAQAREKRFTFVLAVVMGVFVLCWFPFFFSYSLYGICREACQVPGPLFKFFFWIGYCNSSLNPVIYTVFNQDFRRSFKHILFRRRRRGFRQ
A short description of experiment [7]: inhibitors of Sendai virus-induced IRF3 signaling, primary screen, TLR/RLR signaling modifier project, cell-based, Sendai virus stimulus, luciferase, 10K MLSCN set (AID 602276;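 active = inhibition at or above 50% at 10 µM; inactive = inhibition below 50%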;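 also: firefly luciferase from ISG56 promoter only with Renilla not read in this screen; 0% = Sendai virus plus DMSO and 100% = medium plus DMSO without virus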). The following applies: HEK293 RL24 IRF3 luciferase reporter, at 10 µM, stronger effect = higher value. (A reporter such as luciferase makes a cellular process visible.)
Experiment [8] in a line: inhibitors of poly I:C-induced TLR3 signaling, primary screen, cell-based, poly I:C stimulus, luciferase, 10K MLSCN set (AID 602277;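 active = inhibition of the reporter signal at or above 50%; inactive = inhibition below 50%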). The following applies: HEK293-TLR3 RL24 IRF3 luciferase reporter, at 10 µM, stronger effect = higher value.

Voltage-gated potassium channel subunit beta-2 (Rattus norvegicus), sequence (P62483 whole entry, looked up): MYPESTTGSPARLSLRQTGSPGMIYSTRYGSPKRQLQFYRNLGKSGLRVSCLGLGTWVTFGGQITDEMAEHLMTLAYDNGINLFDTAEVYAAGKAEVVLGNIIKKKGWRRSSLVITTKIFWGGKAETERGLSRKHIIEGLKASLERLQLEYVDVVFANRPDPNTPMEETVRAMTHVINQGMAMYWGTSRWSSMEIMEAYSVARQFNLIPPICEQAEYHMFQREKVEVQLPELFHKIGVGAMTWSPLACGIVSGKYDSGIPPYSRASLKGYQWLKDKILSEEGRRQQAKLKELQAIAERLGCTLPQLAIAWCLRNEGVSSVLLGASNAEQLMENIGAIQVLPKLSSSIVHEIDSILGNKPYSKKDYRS

For `COC(=O)Nc1sc2c(c1C(N)=O)CCCCCC2`, in experiment [1], the cell count turned out to be 522. Besides, the inhibition in experiment [1] was 2% (inactive); in experiment [3] it was -53.8% (inactive); in experiment [7] it was 5.06% (inactive); in experiment [8], 17.8% (inactive). Besides, the inhibition of aggregation in experiment [2] was 18.9% (inactive). For the same molecule, the nuclei count in experiment [2] came out at 95.2%; in experiment [3] it was 92%. Besides, in experiment [4], the fluorescence slope was -0.509 (inactive). Also, in experiment [5], the NADPH fluorescence slope is -5.2e-05 (inactive). For the same molecule, the slope in experiment [6] was 0.00644 (inactive).
In the case of `NC(=O)CSc1nnc(-c2cc3ccccc3o2)n1Cc1ccccc1`, the cell count in experiment [1] came out at 426. For the same molecule, the inhibition was 6.3% (inactive) in experiment [1], -33% (inactive) in experiment [3], 19.8% (inactive) in experiment [7] and 18.4% (inactive) in experiment [8]. The inhibition of aggregation in experiment [2] was -2.8% (inactive). The nuclei count came out at 101% in experiment [2] and 129% in experiment [3]. Moreover, the fluorescence slope in experiment [4] is -0.272 (inactive). For the same molecule, the NADPH fluorescence slope in experiment [5] was 1.6e-05 (inactive). Further, the slope in experiment [6] is 0.003 (inactive).
On to `Cc1ccc(S(=O)(=O)Cn2nnnc2CN(Cc2ccco2)CC2CCCO2)cc1` (centres undefined), for which the cell count in experiment [1] worked out at 380. The inhibition in experiment [1] is -1% (inactive); in experiment [3] it was -58.1% (inactive); in experiment [7], -5.71% (inactive); in experiment [8], 0.385% (inactive). For the same molecule, the inhibition of aggregation in experiment [2] is 2.3% (inactive). In addition, the figures for the nuclei count in experiment [2] and in experiment [3] were 99.8% and 69.6%, respectively. Moreover, the fluorescence slope in experiment [4] was -0.588 (inactive). In addition, the NADPH fluorescence slope in experiment [5] is -4.2e-05 (inactive). Besides, the slope in experiment [6] was 0.00299 (inactive).
Regarding `COC(=O)[C@H](C)NC(=O)NCc1ccc(F)cc1`, the cell count in experiment [1] was 589. Further, the inhibition was -23.8% (inactive) in experiment [1], -131% (inactive) in experiment [3], 6.37% (inactive) in experiment [7] and -35.7% (inactive) in experiment [8]. Moreover, the inhibition of aggregation in experiment [2] was 24.3% (inactive). For the same molecule, the nuclei count in experiment [2] worked out at 100%; in experiment [3], 96.1%. Also, the fluorescence slope in experiment [4] is -0.622 (inactive). The NADPH fluorescence slope in experiment [5] is -1.3e-05 (inactive). For the same molecule, the slope in experiment [6] was 0.00843 (inactive).
In the case of `O=C(c1cccc(C(=O)N2CCN(c3ccccc3)CC2)c1)N1CCN(c2ccccc2)CC1`, in experiment [1], the cell count was 667. In addition, the inhibition in experiment [1] is -2.6% (inactive); in experiment [3], -86.1% (inactive); in experiment [7], 4.89% (inactive); in experiment [8], -1.16% (inactive). Further, in experiment [2], the inhibition of aggregation was 1.8% (inactive). For the same molecule, the nuclei count in experiment [2] came out at 98.6%; in experiment [3] it was 112%. For the same molecule, the fluorescence slope in experiment [4] was -0.456 (inactive). In addition, the NADPH fluorescence slope in experiment [5] is 3e-05 (inactive). The slope in experiment [6] was 0.00517 (inactive).
For the molecule `CCOC(=O)N1CCN(C(=O)c2csc3c2CCCCC3)CC1`, the cell count in experiment [1] came out at 775. Besides, the inhibition in experiment [1] is -27.2% (inactive); in experiment [3], -86% (inactive); in experiment [7], -2.32% (inactive); in experiment [8], 9.33% (inactive). In addition, the inhibition of aggregation in experiment [2] is 15.1% (inactive). Moreover, the nuclei count in experiment [2] came to 121%; in experiment [3] it was 106%. Further, the fluorescence slope in experiment [4] is -0.311 (inactive). The NADPH fluorescence slope in experiment [5] is 1.7e-05 (inactive). Further, the slope in experiment [6] is 0.00586 (inactive).
Take `COC(=O)CSC1=C(C#N)C(c2ccccc2)CC(=O)N1` (centres undefined): the cell count in experiment [1] stood at 317. Also, the inhibition was 1.5% (inactive) in experiment [1], 7.2% (inactive) in experiment [3], 25.3% (inactive) in experiment [7] and 21.9% (inactive) in experiment [8]. Also, the inhibition of aggregation in experiment [2] was -2.2% (inactive). Moreover, the nuclei count in experiment [2] came out at 89.5%; in experiment [3] it was 86.9%. Moreover, the fluorescence slope in experiment [4] was -0.372 (inactive). In addition, the NADPH fluorescence slope in experiment [5] was -1.7e-05 (inactive). In addition, in experiment [6], the slope was 0.00515 (inactive).
With `CC(C)CC(NC(=O)OC(C)(C)C)C(=O)NC(C(=O)N1CCCC1C(N)=O)C(C)C` (stereo not drawn) (Boc-Leu-Val-Pro-NH2; configuration not given here), the cell count in experiment [1] came to 662. In addition, the inhibition is 8.7% (inactive) in experiment [1], 62.5% (inactive) in experiment [3], 4.38% (inactive) in experiment [7] and 20.6% (inactive) in experiment [8]. For the same molecule, in experiment [2], the inhibition of aggregation was -4% (inactive). The nuclei count in experiment [2] was 100%; in experiment [3], 89.1%. Also, in experiment [4], the fluorescence slope was -0.485 (inactive). In experiment [5], the NADPH fluorescence slope is -2.7e-05 (inactive). The slope in experiment [6] is 0.00542 (inactive).
For `CCCCn1c(SCC(=O)N2CC(=O)Nc3ccccc32)nnc1-c1ccoc1C`, the cell count in experiment [1] amounted to 494. In addition, the inhibition in experiment [1] was -7.7% (inactive); in experiment [3] it was -146% (inactive); in experiment [7], 13.2% (inactive); in experiment [8], 19.3% (inactive). In addition, the inhibition of aggregation in experiment [2] is 15.6% (inactive). Also, the nuclei count in experiment [2] came out at 114%; in experiment [3], 174%. In experiment [4], the fluorescence slope was -0.534 (inactive). In addition, the NADPH fluorescence slope in experiment [5] is -3.6e-05 (inactive). The slope in experiment [6] was 0.00478 (inactive).
For `N#CCC(=O)N1CCn2c1nc1ccccc12`, in experiment [1], the cell count is 301. For the same molecule, the inhibition was -3.4% (inactive) in experiment [1], -16.4% (inactive) in experiment [3], 11.2% (inactive) in experiment [7] and 24.2% (inactive) in experiment [8]. The inhibition of aggregation in experiment [2] was -20.8% (inactive). The nuclei count in experiment [2] is 94.4%; in experiment [3] it was 101%. For the same molecule, the fluorescence slope in experiment [4] was -0.492 (inactive). In addition, the NADPH fluorescence slope in experiment [5] was -3.8e-05 (inactive). Moreover, the slope in experiment [6] was 0.00588 (inactive).
`CN(C(=O)c1ccccc1Cl)c1ccccc1`: the cell count in experiment [1] is 611. Further, the inhibition in experiment [1] was -2.4% (inactive); in experiment [3], -28.1% (inactive); in experiment [7], 15% (inactive); in experiment [8], 18.4% (inactive). Further, the inhibition of aggregation in experiment [2] is 3% (inactive). Further, the values for the nuclei count in experiment [2] and in experiment [3] were 107% and 92.5%, respectively. In experiment [4], the fluorescence slope was -0.561 (inactive). Besides, in experiment [5], the NADPH fluorescence slope is -2e-06 (inactive). The slope in experiment [6] is 0.00587 (inactive).
As to `COc1cc(OC)cc(OCC(O)Cn2cnc(-c3ccccc3)c2)c1` (centres undefined), the cell count in experiment [1] came to 586. In addition, the inhibition in experiment [1] was 6% (inactive); in experiment [3] it was 11.1% (inactive); in experiment [7], 17.6% (inactive); in experiment [8], 31.3% (inactive). Moreover, in experiment [2], the inhibition of aggregation is -5.4% (inactive). The nuclei count in experiment [2] was 92.1%; in experiment [3] it was 94.7%. For the same molecule, the fluorescence slope in experiment [4] is -0.469 (inactive). In experiment [5], the NADPH fluorescence slope was -4e-05 (inactive). In addition, the slope in experiment [6] is 0.00517 (inactive).
`NC(=O)c1c(NC(=O)CN2CCCC2)sc2c1CCCC2`: the cell count in experiment [1] was determined as 577. In addition, the inhibition in experiment [1] is 3% (inactive); in experiment [3] it was 15.2% (inactive); in experiment [7], -25.4% (inactive); in experiment [8] it was -70.1% (inactive). Besides, in experiment [2], the inhibition of aggregation is 5.3% (inactive). The nuclei count came out at 65.3% in experiment [2] and 84.6% in experiment [3]. Besides, the fluorescence slope in experiment [4] was -0.599 (inactive). Moreover, in experiment [5], the NADPH fluorescence slope was -1.9e-05 (inactive). Further, the slope in experiment [6] was 0.00312 (inactive).
For the molecule `O=C(COC(=O)c1cnccn1)c1ccc(OC(=O)c2ccccc2)cc1`, the cell count in experiment [1] worked out at 214. In addition, the inhibition in experiment [1] is -7.5% (inactive); in experiment [3], -170% (inactive); in experiment [7] it was 18.9% (inactive); in experiment [8], 35.6% (inactive). In addition, in experiment [2], the inhibition of aggregation is 21.7% (inactive). For the same molecule, the nuclei count in experiment [2] amounted to 95.2%; in experiment [3], 132%. Besides, the fluorescence slope in experiment [4] is -0.359 (inactive). In addition, the NADPH fluorescence slope in experiment [5] was -6.1e-05 (inactive). The slope in experiment [6] was 0.00809 (inactive).

For the origin of these results see PubChem BioAssay.
